# Screening data deposited in PubChem BioAssay by several laboratories.
# The list is not random: actives were taken first. Their share in the collection is about 5.9%.
# NR0B1 inh – DAX1 (NR0B1) inhibitors, primary screen, cell-based, HEK293, Gal4-DAX1, luciferase luminescence; Nuclear receptor subfamily 0 group B member 1 (Homo sapiens), P51843; HEK293 Gal4-DAX1 luciferase reporter; inhibition, % at 6.75 µM; actives 0.99% (n = 340,000); AID 504766, 2011;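 active = inhibition above the mean over all tested compounds plus 3 SD, cut at about 4.2% in these data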;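 note: 0% = DAX1-transfected cells with DMSO and 100% = empty-vector control cells with DMSO; inhibition shows as a rise in luminescence from relieved DAX1 repression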
# Target sequence (P51843 207-470 limits assumed): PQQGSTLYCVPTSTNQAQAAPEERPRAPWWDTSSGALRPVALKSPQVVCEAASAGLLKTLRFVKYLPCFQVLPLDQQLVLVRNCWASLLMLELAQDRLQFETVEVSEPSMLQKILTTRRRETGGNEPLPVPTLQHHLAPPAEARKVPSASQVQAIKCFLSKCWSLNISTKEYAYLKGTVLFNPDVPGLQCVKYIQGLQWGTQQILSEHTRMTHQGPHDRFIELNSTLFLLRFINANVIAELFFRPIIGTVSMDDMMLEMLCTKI
# HSF1 inh – HSF1 inhibitors in luciferase reporter cells, primary screen, cell-based, NIH3T3, luminescence; NIH3T3-HGL HSE-luciferase, MG132-induced, luminescence 8 h; hits give low values; activity change, negative = inhibition, % at 7.5 µM (by protocol); actives 0.77% (n = 300,000); AID 2098, 2009;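 active = more than half of replicate wells show activity change below -50%, luminescence cut by over half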;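 note: luciferase reports HSF-1 transcriptional activity via heat shock element; 0% = median of DMSO wells and -100% = zero luminescence signal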
# GAA850 FXN act – FXN promoter activators, primary screen, cell-based, luciferase luminescence, HEK293 lucGAA850. AID 540364, 2011. activation, % at 6 µM. actives 0.56% (n = 360,000). HEK293 lucGAA850 FXN promoter luciferase reporter, 24 h; percent of 10 µM SAHA response;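 active = activation above the average of all compounds screened plus 3 SD, cutoff fixed separately per campaign, cut at about 7.5% in these data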;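 note: 0% = DMSO wells and 100% = 10 µM SAHA wells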
# AHR act – AHR activators, primary screen, cell-based, luminescence, luciferase reporter, human; activation, % at 5 µM; actives 2.5% (n = 320,000); Aryl hydrocarbon receptor (Homo sapiens), P35869; AHR-responsive luciferase reporter cells; in the data active = activation above about 47%;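 note: 0% = vehicle wells and 100% = reference agonist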
# HSF1 activator – HSF-1 activators, primary screen, NIH3T3-HGL cells, MG132 stress, luminescence, single point | NIH3T3-HGL HSF-1 luciferase reporter, 8 h; 100% = twice DMSO control signal | activation, % at 9 µM | actives 1.7% (n = 300,000);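 active = mean replicate activation of at least 50% with a set share of replicates each reaching 50%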;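 note: 0% = median of the neutral control wells and 100% = twice that signal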
# HSP90 refold inh – HSP90 inhibitors, primary screen, cell lysate, luminescence; Rabbit reticulocyte lysate, luciferase refolding luminescence, 3 h; inhibition, % at 5.6 µM; actives 0.91% (n = 290,000); Heat shock protein HSP 90 (rabbit reticulocyte lysate; luciferase refolding); AID 1789, 2009;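 active = inhibition above the screen-wide mean plus 3 SD, computed separately per campaign, cut at about 16% in these data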;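 note: 0% = DMSO wells and 100% = 60 µM geldanamycin wells; inhibitors lower the luminescence because luciferase stays unfolded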
# An asterisk follows results filed as active; / = not tested or not shown.
SMILES,NR0B1 inh,HSF1 inh,GAA850 FXN act,AHR act,HSF1 activator,HSP90 refold inh
CCCCCCCCS(=O)CCC(=O)O (stereo unspecified),0.6,-2.1,-0.8,1.6,5.5,3.5
Nc1nc2nn(-c3ccccc3)nc2c(=O)[nH]1,0.6,20.8,4.8,3.5,55.1*,3.4
CC(=O)c1c(C)oc2c1cc(NS(=O)(=O)c1ccc(C(=O)O)cc1)c1ccccc12,2.6,3.8,2.2,38.9,27.0,-0.1
CC(=O)Nc1cccc(-c2nc3ccccc3o2)c1,-1.5,21.8,2.6,21.7,73.2*,-2.2
CCCC(C)NC(=O)CSc1nc2ccc(C)cc2[nH]1 (stereo unspecified),-0.5,5.0,1.5,51.0*,16.5,-1.3
O=C(CSc1nnc(-c2ccccc2)o1)Nc1ccccc1F,-6.2,3.9,-4.6,8.8,17.2,15.1
Cc1nc(N2CCN(Cc3ccccc3)CC2)nc2c1CCC2,0.4,-2.9,0.3,-0.5,-3.9,-0.1
C/C(=N/NC(=O)c1cccs1)c1cccs1,7.1*,5.9,5.8,13.7,16.6,-4.0
O=C(CCCl)N1c2ccccc2C=Cc2ccccc21,-2.0,/,-0.4,/,/,/
Cc1cc(/C=C2/C(=O)N(C)C(=S)N2C)ccc1N1CCCC1,-0.1,38.5,3.1,62.8*,74.4*,-3.5
COc1cc2c(cc1NC(=O)c1ccncc1)oc1ccccc12,0.7,16.5,1.4,63.5*,44.0,-5.5
CC(C)=CC(=O)N1CC[C@@H](N2CCN(c3ccccc3F)CC2)[C@H](O)C1,0.2,3.2,0.1,-0.8,9.2,-1.8
COc1ccccc1NS(=O)(=O)c1ccc(C)c(NC(=O)NCCCl)c1,4.4*,0.3,1.5,-0.5,-13.5,-0.8
CCOc1ccccc1C(=O)NC(C(=O)OCn1nnc2ccccc2c1=O)C(C)C (stereo unspecified),-0.6,/,-0.8,/,/,/
CC(C)[C@H](NC(=O)c1ccccc1)C(=O)OCC(=O)NCc1ccc(F)cc1,5.4*,6.1,0.0,-0.2,10.4,-1.8
C/C=C/c1ccc(OCC(=O)Nc2cc(OC)c(OC)c(OC)c2)c(OC)c1,-0.8,-52.3*,-2.5,-1.4,-60.0,-2.2
O=c1c2[nH]c3ccccc3c2ncn1CCCn1ccnc1,0.9,2.8,-1.2,65.6*,4.0,0.7
COc1ccc(/C=N/NC(=O)C(=O)N2CCN(c3ccccc3OC)CC2)cc1,1.0,-3.3,8.4*,0.7,-5.9,-3.9
Cc1ccc(/C=N/NC(=O)c2nnn(-c3nonc3N)c2CN(C)C2CCCCC2)cc1,0.2,-92.4*,-0.3,25.9,-94.3,-0.2
CC(C)CCOC(=O)C(C)Sc1n[nH]c(=O)[nH]c1=O (stereo unspecified),-2.2,0.7,0.8,4.4,-1.0,-0.1
O=[N+]([O-])c1ccc(/C=N/Nc2ccc3ccccc3c2)o1,1.5,0.1,4.4,75.6*,7.0,-3.7
CCn1c2ccccc2c2cc(NC(C)=O)ccc21,-1.0,6.0,0.2,50.5*,18.6,2.2
O=C(CSc1nc2ccccc2s1)NNC(=S)Nc1ccc(Cl)cc1,1.4,3.4,-0.8,70.6*,-0.1,3.4
CC(C)(C)CC(=O)Nc1cc(S(=O)(=O)N2CCCCCC2)ccc1Cl,0.8,-17.7,3.5,-0.4,-9.2,-2.6
COc1cccc(-c2noc(-c3cccs3)n2)c1,1.7,23.1,5.0,47.8*,53.8*,-4.5
CCn1c(-c2ccccc2O)n[nH]c1=S,0.3,12.6,1.5,-0.6,28.2,1.3
O=C(Nc1ccc(Cl)cn1)Nc1ccc(Cl)cn1,-0.1,9.0,1.3,14.5,28.1,0.3
Cc1c(Cl)cccc1NC(=O)Nc1cccnc1,-0.1,-5.3,1.7,38.3,-2.6,-2.1
